Screening data: PubChem BioAssay, National Center for Advancing Translational Sciences (NCATS)
Shiga inhibitor: inhibitors of Shiga toxin in Vero cells. Vero cells, Shiga toxin protein synthesis inhibition reporter. inhibition, % at 38.7 µM. 290,000 tested, 9.2% active. AID 2315; in the data active means inhibition mostly above about 28%, no sharp cut-off; inactive means mostly below about 43%
NS1 inh: blocks influenza NS1 protein function | AID 2326 | 270,000 tested, 0.4% active | Potency, µM (top dose mostly 46.1 µM); calls by dose curve; further: actives are rising curves; nearly all actives have a fitted effect of over 50% in size
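Recovery from NS1-induced slow growth read by OD600 in budding yeast switched to galactose assay medium (pH 6.0, -URA) at 1:100 dilution. Compound 23 nl per well; the matching strain lacking NS1 serves as control.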
Pf growth 48h: inhibits P. falciparum growth in the first generation, 48 h; P. falciparum luciferase growth in erythrocytes, 48 h; Potency, µM (series often up to 28.7 µM), hits mostly inhibitors; 310,000 tested, 5.9% active; AID 504832
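Cell-based growth assay: transgenic P. falciparum expressing firefly luciferase, cultured in red cells within RPMI 1640 containing 0.5% w/v Albumax, 24 mM bicarbonate and gentamycin. A drop in luciferase activity indicates inhibition.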
Pf growth 96h: P. falciparum growth inhibition at 96 hour, primary screen for plastid delayed-death inhibitors | P. falciparum luciferase reporter growth, 96 h | Potency, µM (doses to about 28.7 µM), hits mostly inhibitors | 320,000 tested, 6.9% active | AID 504834
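Two-generation exposure (96 h) targets delayed-death phenotype. Reporter parasites carrying integrated firefly luciferase, in red cells at 2% hematocrit and 0.05% parasitemia final, kept at 37 C, 5% CO2; luminescence loss indicates inhibition.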
CHX counter: counter-screen hit for Shiga toxin inhibitors, cycloheximide; cell reporter, cycloheximide protein synthesis inhibition counterscreen; max response, %; 300,000 tested, 12% active; in the data active means max response mostly above about 13%, no sharp cut-off; inactive means mostly below about 14%; further: read at 38.3 µM for the half of the compounds with a filed dose
FBPA Giardia inh: Giardia lamblia aldolase inhibition. A8B2U2. purified Giardia FBPA. Potency, µM (highest dose often 59.6 µM), hits mostly inhibitors. 290,000 tested, 0.71% active; further: nearly all actives have a fitted effect of over 55% in size
Target sequence (A8B2U2 whole entry, looked up): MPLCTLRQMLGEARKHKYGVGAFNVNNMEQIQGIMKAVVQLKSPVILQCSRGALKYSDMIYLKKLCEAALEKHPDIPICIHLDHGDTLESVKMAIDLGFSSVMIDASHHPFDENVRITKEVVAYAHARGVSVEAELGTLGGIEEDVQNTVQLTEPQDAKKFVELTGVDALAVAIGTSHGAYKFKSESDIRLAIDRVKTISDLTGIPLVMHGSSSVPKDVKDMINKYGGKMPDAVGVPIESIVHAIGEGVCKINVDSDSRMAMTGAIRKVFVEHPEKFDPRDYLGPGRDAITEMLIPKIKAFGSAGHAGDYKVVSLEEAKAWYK
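Giardia FBPA (40 nM reagent) was preincubated 10 min at RT with compound (up to 57.5 uM final), then substrate plus GAPDH/TPI/NAD/arsenate coupling system with diaphorase/resazurin was added; resorufin fluorescence (525/598 nm) was read after 20 min.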
Each line names hits and unclear results; the compound was inactive in the other large screens. In the library only some 21% were active in any assay of this set; here they are far more common. Unless noted, the call rests on the fitted dose curve; in most records, active means well fitted curve in the direction sought with a large enough effect; inconclusive means small, poorly fitted or top-dose-only effect, or another doubt; inactive means no such curve, though single readings can be large; an effect the other way counts as inactive or inconclusive.

CCCC(=O)Oc1ccc(N(C(=O)CCC)S(=O)(=O)c2cccs2)cc1	none (no result: NS1 inh)
O=C(CN1C(=O)NC2(CCCC2)C1=O)Nc1cc(Cl)ccc1N1CCCC1	Pf growth 96h inconclusive
COc1ccc(OC)c(C(=O)COC(=O)c2[nH]c(C)c(C(C)=O)c2C)c1	Pf growth 48h inconclusive (no result: Shiga inhibitor, NS1 inh, CHX counter, FBPA Giardia inh)
CCn1ncc([N+](=O)[O-])c1C(=O)n1nc(C)cc1C	Shiga inhibitor 112, CHX counter 45
CN(C)S(=O)(=O)c1cccc(NC(=O)COC(=O)/C=C/c2ccc3c(c2)OCO3)c1	CHX counter 16
CC(C)OCCCNc1ncnc2c1nc1n2CCCC1	CHX counter 18
NCCCNCCCCNCCCNC(=O)CCc1ccc(O)cc1	none (no result: NS1 inh, Pf growth 48h, Pf growth 96h)
COc1cccc2cc(C(=O)N3CCCCCCC3)c(=O)oc12	Shiga inhibitor 44, Pf growth 48h inconclusive, CHX counter 32
Cc1cc(NC(=O)CSc2nc3cc(C(=O)NCCCOC(C)C)ccc3c(=O)n2Cc2ccco2)no1	Pf growth 48h inconclusive, Pf growth 96h inconclusive (no result: NS1 inh)
COCCCn1c(C2CCCCC2)nc2oc3cc(OC)ccc3c(=O)c2c1=O	Pf growth 48h inconclusive, Pf growth 96h 0.93µM
Cc1cc(NC(c2ccc(Cl)cc2)c2ccc3cccnc3c2O)no1 (configuration not stated)	Pf growth 96h 0.33µM (no result: Pf growth 48h)
O=C(Cc1ccccc1[N+](=O)[O-])NCc1ccc(Cl)cc1	CHX counter 33
COc1cc2cc(CN(C(=O)NC3CCCCC3)C3CCCC3)c(=O)[nH]c2cc1OC	Pf growth 48h 12µM, Pf growth 96h inconclusive
Cc1cccnc1NC(=O)CCc1c[nH]c2ccccc12	Pf growth 48h inconclusive (no result: FBPA Giardia inh)
CCN(CC)CCSc1nnc2c3cc(F)ccc3n(Cc3ccccc3)c2n1	none (no result: Pf growth 48h)
CCOc1ccccc1N1CC(C(=O)Nc2cccc(S(=O)(=O)N3CCCCC3)c2)CC1=O (configuration not stated)	Pf growth 48h inconclusive, Pf growth 96h inconclusive (no result: NS1 inh)
CCOC(=O)C1=C(c2ccccc2)NC(N)=NC1c1ccc(OCc2ccc(Cl)cc2)c(OC)c1 (configuration not stated)	Shiga inhibitor 30, Pf growth 48h 1.5µM, Pf growth 96h 1.7µM
Cc1c(C(=O)Nc2ccccc2[N+](=O)[O-])csc1-c1ccccc1	Shiga inhibitor 97, CHX counter 34
O=C(Nc1ccc(Cl)cc1)OCCn1nnnc1C(c1ccccc1Cl)N1CCOCC1 (configuration not stated)	Pf growth 48h 15µM, Pf growth 96h inconclusive
O=C(CCS(=O)(=O)Cc1ccccc1)Nc1ncc([N+](=O)[O-])s1	Shiga inhibitor 57.9, CHX counter 39.0
O=C(NCCOc1ccccc1)c1ccccc1NC(=O)C1CCCO1 (configuration not stated)	CHX counter 41 (no result: NS1 inh)
COc1ccc2nc(NC(=O)c3cccs3)sc2c1	Shiga inhibitor 77.4, CHX counter 43.8
COc1cc(OC)cc(C(=O)NC(=S)Nc2ccc3c4c(cccc24)CC3)c1	none
Fc1cccc(/C=N/Nc2nncc3ccccc23)c1	Shiga inhibitor 85, CHX counter 57 (no result: Pf growth 48h)
CCOc1cc(N2CCOCC2)c(OCC)cc1NC(=O)CN1CCN(Cc2ccc3c(c2)OCO3)CC1	Pf growth 48h inconclusive, Pf growth 96h inconclusive
CCc1ccc(C(=O)Cc2cc3cccc(OC)c3oc2=O)cc1	Shiga inhibitor 64, CHX counter 28
O=C(Nc1nnc(-c2ccccc2)o1)NC1CCCCC1	Pf growth 48h 11.7µM, Pf growth 96h 3.7µM
Cc1ccc(CONC(=O)c2ccc(C)cc2)cc1	none (no result: Shiga inhibitor, NS1 inh, CHX counter, FBPA Giardia inh)
COc1cc(-c2noc(-c3ccco3)n2)cc(OC)c1OC	Shiga inhibitor 80, CHX counter 18
C/C(=N\NC(=O)c1cccnc1)c1ccccc1	Pf growth 96h inconclusive, CHX counter 13
O=C(O)CSc1cccc[n+]1[O-]	none
O=S(=O)(c1ccccc1)N1CCC2(CC1)CN(c1ncccn1)C2	none (no result: Shiga inhibitor, NS1 inh, Pf growth 48h, Pf growth 96h, CHX counter)
O=C(COC(=O)c1cc(S(=O)(=O)N2CCOCC2)ccc1Cl)Nc1ccccc1Cl	none (no result: Shiga inhibitor, NS1 inh, CHX counter, FBPA Giardia inh)
CN1CCC[C@@H]1c1cccnc1.O=C(O)c1ccccc1O.O=C([OH2+])c1ccccc1O.O=C([OH2+])c1ccccc1O.O=C([OH2+])c1ccccc1O.[Mn]	none (no result: Shiga inhibitor, Pf growth 48h, Pf growth 96h, CHX counter, FBPA Giardia inh)
C=CCn1c(-c2ccccc2)c[nH]c1=S	Shiga inhibitor 78, NS1 inh inconclusive, Pf growth 96h inconclusive, CHX counter 50
O=C(CCC(=O)N1CCOc2ccc(Cl)cc21)NCCN1CCOCC1	none
CCN1C(=O)[C@@H]2[C@H]3C(=CC[C@H]2C1=O)C(=O)[C@H]1OC1[C@H]3O (some centres not stated)	none (no result: Shiga inhibitor, NS1 inh, Pf growth 48h, Pf growth 96h, CHX counter)
Cc1nnc(Nc2ccc(S(N)(=O)=O)cc2)c2ccccc12	Pf growth 96h inconclusive (no result: Shiga inhibitor)
COCC(C)N1CCC(Oc2cccc(C(=O)NCCc3ccccc3)c2)CC1 (configuration not stated)	Shiga inhibitor 107, CHX counter 59 (no result: FBPA Giardia inh)
COc1cccc(-c2ccc3ncnc(NC4CC4)c3c2)c1	none (no result: Shiga inhibitor, NS1 inh, Pf growth 48h, Pf growth 96h, CHX counter)
CCOc1ccccc1NC1c2ccccc2C(=O)N1c1ccc(C)cn1 (configuration not stated)	none (no result: Pf growth 48h)
CCOC(=O)c1c(C)oc2c1c(CN1CCN(C(=O)OCC)CC1)c(O)c1ccccc12	Shiga inhibitor 104.0, CHX counter 70.7, FBPA Giardia inh inconclusive
Oc1ccc(Br)cc1-c1n[nH]c(=S)n1Cc1ccccc1	none
COc1ccccc1C(=O)Nc1ccc2c(c1)OCO2	Shiga inhibitor 61, CHX counter 43 (no result: Pf growth 48h)
Cc1cc(NC(=O)c2ccc(COc3ccc(Cl)c(C)c3)o2)no1	Pf growth 96h 9.28µM
O=C(NCCS(=O)(=O)N1CCN(c2ccccc2)CC1)C1CC1	none (no result: Shiga inhibitor, NS1 inh, CHX counter, FBPA Giardia inh)
Cc1ccc(C(=O)N/C(=C/c2cccnc2)C(=O)N2CCCCCC2)cc1	Pf growth 48h inconclusive, Pf growth 96h inconclusive (no result: FBPA Giardia inh)
CCN1CCCc2cc(CN(CCN3CCOCC3)C(=S)Nc3ccc(OC)cc3)ccc21	Pf growth 96h 5.9µM (no result: NS1 inh)
Cc1ccc(C(=O)Nc2cnc3ccccc3c2)cc1	none (no result: Pf growth 48h)
COc1ccc([C@H]2CC(=O)C=C(c3ccccc3-c3ccccc3)C2)cc1	Pf growth 48h inconclusive, Pf growth 96h 13µM (no result: Shiga inhibitor, NS1 inh, CHX counter, FBPA Giardia inh)
C/C(CC(=O)Nc1cc(Cl)ccc1Cl)=N\NC(=O)c1ccco1	Shiga inhibitor 83, Pf growth 96h inconclusive, CHX counter 51
O=C(CCCn1c(=S)[nH]c2cc3c(cc2c1=O)OCO3)NCc1cccc(Cl)c1	Pf growth 96h 9.3µM (no result: FBPA Giardia inh)
CC(C)CC(NC(=O)OC(C)(C)C)c1cn([C@@H](CCCCNC(=O)OC(C)(C)C)C(=O)N2CCN(C(=O)OC(C)(C)C)CC2)nn1 (some centres not stated)	Pf growth 48h inconclusive, Pf growth 96h 3.7µM
COc1cccc(CCNC(=O)CC2C(=O)NCCN2Cc2ccc(Cl)c(F)c2)c1 (configuration not stated)	none
C=C(Cl)COC(=O)[C@H]1C2C=CC(C2)C1C(=O)O (some centres not stated)	none
